Laboratory results as given in PubChem BioAssay (Tox21).
Results filed as inconclusive are left out. Active and inactive are the calls of the source. Unless noted, calls come from the whole dose curve.

Assays:
[1] = qHTS assay to identify small molecule agonists of the peroxisome proliferator-activated receptor delta (PPARd) signaling pathway - cell viability counter screen (AID 743211; active = well fitted curve in the direction sought with a large enough effect in the repeat runs; an effect the other way counts as inactive or inconclusive; note: nearly all actives have a fitted effect of over 55% in size; note: potency is the fitted concentration of half-maximal effect)
Method in brief: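 PPARd-bla HEK293H cells (UAS-beta-lactamase reporter) were treated with compounds for 17 h at 37 C. Viability was then read in the same wells by CellTiter-Glo luminescence after 30 min at room temperature.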

[2] = qHTS assay to identify small molecule agonists of the farnesoid-X-receptor (FXR) signaling pathway - cell viability counter screen (AID 743218; active = well fitted curve in the direction sought with a large enough effect in the repeat runs; an effect the other way counts as inactive or inconclusive; note: nearly all actives have a fitted effect of over 45% in size; note: potency is the fitted concentration of half-maximal effect)
Method in brief: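 Parallel cytotoxicity test: compound-treated (16 h, 37 C) HEK 293T FXR-bla reporter cells were lysed with CellTiter-Glo and luminescence recorded.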

[3] = molecular target: Bile acid receptor (Homo sapiens) (UniProt Q96RI1); assay: qHTS assay to identify small molecule agonists of the farnesoid-X-receptor (FXR) signaling pathway (AID 743220; active = well fitted activation curve with a large enough effect in the signal ratio in the repeat runs, not every such curve was filed as active; the % refers to the signal ratio)
Method in brief: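 Beta-lactamase reporter under UAS control in GeneBLAzer FXR HEK 293T cells (5000/well) measured with LiveBLAzer FRET substrate after 2 h at room temperature. Compound exposure lasted 16 h at 37C.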

[4] = qHTS assay to identify small molecule antagonists of the farnesoid-X-receptor (FXR) signaling pathway - cell viability counter screen (AID 743221; active = well fitted cell-killing curve with a large enough effect in the repeat runs, not every such curve was filed as active; note: nearly all actives have a fitted effect of over 50% in size; note: potency is the fitted concentration of half-maximal effect)
Method in brief: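 FXR-UAS-bla HEK 293T cells were treated with test compounds plus chenodeoxycholic acid (50 uM final) for 16 h at 37 C. Cell viability in the same wells was then read as CellTiter-Glo luminescence after 30 min at room temperature.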

[5] = qHTS assay to identify small molecule agonists of the NFkB signaling pathway (AID 1159509; active = well fitted curve in the direction sought with a large enough effect in the signal ratio in the repeat runs, not every such curve was filed as active; the % refers to the signal ratio; note: series mostly up to about 61 µM)
Method in brief: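 After overnight attachment, reporter cells received test compounds, DMSO or positive controls and were incubated 5 hr at 37 C. FRET substrate was then added for 1.5 hr at room temperature before dual-emission fluorescence reading.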

[6] = qHTS assay to identify small molecule agonists of the NFkB signaling pathway - cell viability counter screen (AID 1159515); note: series mostly up to about 61 µM; nearly all actives have a fitted effect of over 55% in size
Method in brief: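 Using the same wells as the NFkB reporter read, ME-180 NFkB-bla cells given compounds for 5 hr were assessed for viability via CellTiter-Glo, with luminescence taken after a 30 min room-temperature incubation.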

[7] = qHTS assay to identify small molecule agonists of the endoplasmic reticulum stress response signaling pathway (AID 1159516; active = well fitted activation curve with a large enough effect in the signal ratio in the repeat runs, not every such curve was filed as active; the % refers to the signal ratio)
Method in brief: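 An ESRE-bla HeLa cell assay: compounds were pin-transferred from DMSO onto overnight-plated cells and left 5 hr at 37 C. Substrate was then loaded for 2 hr at room temperature before reading fluorescence at 460 nm and 530 nm.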

[8] = qHTS assay to identify small molecule agonists of the endoplasmic reticulum stress response signaling pathway - cell viability counter screen (AID 1159517);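 note: HeLa cells carrying an ER stress response element beta-lactamase reporter; series mostly up to about 61 µM; nearly all actives have a fitted effect of over 50% in size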
Method in brief: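 Luminescence readout: CellTiter-Glo, 30 min RT, same wells as the ESRE-bla reporter read. HeLa ESRE-bla, 1,500 cells/well, o/n 37 C; cpd 5 hr 37 C/5% CO2.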

[9] = molecular target: Nuclear receptor ROR-gamma (Homo sapiens) (UniProt P51449); assay: qHTS assay to identify small molecule antagonists of the retinoid-related orphan receptor gamma (ROR-gamma) signaling pathway (AID 1159521; active = well fitted curve in the direction sought with a large enough effect in the repeat runs; an effect the other way counts as inactive or inconclusive; note: nearly all actives have a fitted effect of over 50% in size; note: potency is the fitted concentration of half-maximal effect)
Method in brief: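 Tet-on RORγ CHO cells carrying a ROR response element–luciferase reporter were pretreated with compounds for 2 h, then induced with 1 uM (final) doxycycline hyclate for 16 h at 37 C. Antagonism was read as decreased ONE-Glo luminescence.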

[10] = qHTS assay to identify small molecule agonists of the AP-1 signaling pathway (AID 1159526)
[11] = molecular target: Peroxisome proliferator-activated receptor delta (Homo sapiens) (UniProt Q03181); assay: qHTS assay to identify small molecule agonists of the peroxisome proliferator-activated receptor delta (PPARd) signaling pathway (AID 743212)
Method in brief: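 GeneBLAzer PPARd UAS-bla HEK293H cells (beta-lactamase reporter under UAS control), plated and rested 5 h at 37 C, then exposed to compounds in DMSO at 37 C; LiveBLAzer B/G FRET substrate added, 2 h room temperature, fluorescence read.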

[12] = qHTS assay to identify small molecule antagonists of the peroxisome proliferator-activated receptor delta (PPARd) signaling pathway - cell viability counter screen (AID 743213; active = well fitted curve in the direction sought with a large enough effect in the repeat runs; an effect the other way counts as inactive or inconclusive; note: nearly all actives have a fitted effect of over 50% in size; note: potency is the fitted concentration of half-maximal effect)
Method in brief: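 PPARd-bla HEK293H cells were treated with compounds plus agonist L165041 (300 nM final) for 17 h at 37 C. Viability was then read in the same wells by CellTiter-Glo luminescence after 30 min at room temperature.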

[13] = qHTS assay to identify small molecule agonists of the vitamin D receptor (VDR) signaling pathway - cell viability counter screen (AID 743224; active = well fitted curve in the direction sought with a large enough effect in the repeat runs; an effect the other way counts as inactive or inconclusive; note: nearly all actives have a fitted effect of over 50% in size; note: potency is the fitted concentration of half-maximal effect)
Method in brief: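 Plated VDR-bla cells (4 h, 37C) received compound, incubated 16 h, then LiveBLAzer substrate 2 h RT; CellTiter-Glo added afterwards, luminescence read at 30 min.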

[14] = qHTS assay to identify small molecule antagonists of the vitamin D receptor (VDR) signaling pathway - cell viability counter screen (AID 743225; active = well fitted curve in the direction sought with a large enough effect in the repeat runs; an effect the other way counts as inactive or inconclusive; note: nearly all actives have a fitted effect of over 50% in size)
Method in brief: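 VDR-bla HEK 293T cells, 4 h pre-incubation at 37C, then compound plus 1-alpha,25-dihydroxyvitamin D3 (3 nM final) for 16 h. After the beta-lactamase FRET read, CellTiter-Glo was added to the same wells; luminescence after 30 min at room temperature.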

[15] = qHTS assay to identify small molecule agonists of the AP-1 signaling pathway - cell viability counter screen (AID 1159525); note: nearly all actives have a fitted effect of over 55% in size
Method in brief: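 ME-180 AP-1-bla, 2500 cells/well, Opti-MEM + 0.5% dialyzed FBS; overnight 37 °C; cpd 15-pt titration, 5 h 37 °C; CellTiter-Glo 30 min RT; luminescence read; normalised to TOAB and DMSO controls.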

[16] = molecular target: Bile acid receptor (Homo sapiens) (UniProt Q96RI1); assay: qHTS assay to identify small molecule antagonists of the farnesoid-X-receptor (FXR) signaling pathway (AID 743217; active = well fitted inhibition curve with a large enough effect in the signal ratio in the repeat runs, not every such curve was filed as active; the % refers to the signal ratio)
Method in brief: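 GeneBLAzer FXR-UAS-bla HEK 293T, CDCA-stimulated (50 uM final). Compound treatment 16 h, 37 °C. Detection: beta-lactamase cleavage of B/G FRET substrate, fluorescence.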

[17] = molecular target: Vitamin D3 receptor (Homo sapiens) (UniProt P11473); assay: qHTS assay to identify small molecule agonists of the vitamin D receptor (VDR) signaling pathway (AID 743222)
Method in brief: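 In VDR-bla cells, compound-induced beta-lactamase expression is quantified by FRET substrate fluorescence. Treatment lasts 16 h at 37C; substrate develops 2 h at room temperature.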

[18] = molecular target: Vitamin D3 receptor (Homo sapiens) (UniProt P11473); assay: qHTS assay to identify small molecule antagonists of the vitamin D receptor (VDR) signaling pathway (AID 743223; active = well fitted inhibition curve with a large enough effect in the signal ratio in the repeat runs, not every such curve was filed as active; the % refers to the signal ratio)
Method in brief: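 VDR-bla cells were plated, incubated 4 h at 37C, then given compound and 1alpha,25-dihydroxyvitamin D3 (3 nM final). After 16 h at 37C, LiveBLAzer B/G FRET substrate was added for 2 h at room temperature and fluorescence read.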

[19] = molecular target: Peroxisome proliferator-activated receptor delta (Homo sapiens) (UniProt Q03181); assay: qHTS assay to identify small molecule antagonists of the peroxisome proliferator-activated receptor delta (PPARd) signaling pathway (AID 743215; active = well fitted inhibition curve with a large enough effect in the signal ratio in the repeat runs, not every such curve was filed as active; the % refers to the signal ratio;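 note: cells stimulated with agonist L165041 at 300 nM final during compound exposure; series mostly up to about 62 µM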)
Method in brief: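 HEK293H UAS-bla, PPARd; agonist L165041 300 nM final with cpd in DMSO; 37 C 17 h; FRET substrate, RT 2 h; fluorescence intensity.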

[20] = qHTS assay to identify small molecule antagonists of the retinoid-related orphan receptor gamma (ROR-gamma) signaling pathway - cell viability counter screen (AID 1159520; active = well fitted curve in the direction sought with a large enough effect in the repeat runs; an effect the other way counts as inactive or inconclusive; note: nearly all actives have a fitted effect of over 50% in size)
Method in brief: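 Tet-on ROR gamma CHO cells (1,000/well) were plated 4 hr, given compounds in DMSO for 2 hr at 37 C, then induced with 1 uM final doxycycline for 16 hr. Viability was read as ATP by CellTiter-Glo luminescence after 30 min.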

Measured: Potency

Peroxisome proliferator-activated receptor delta (Homo sapiens), sequence (Q03181 whole entry, looked up): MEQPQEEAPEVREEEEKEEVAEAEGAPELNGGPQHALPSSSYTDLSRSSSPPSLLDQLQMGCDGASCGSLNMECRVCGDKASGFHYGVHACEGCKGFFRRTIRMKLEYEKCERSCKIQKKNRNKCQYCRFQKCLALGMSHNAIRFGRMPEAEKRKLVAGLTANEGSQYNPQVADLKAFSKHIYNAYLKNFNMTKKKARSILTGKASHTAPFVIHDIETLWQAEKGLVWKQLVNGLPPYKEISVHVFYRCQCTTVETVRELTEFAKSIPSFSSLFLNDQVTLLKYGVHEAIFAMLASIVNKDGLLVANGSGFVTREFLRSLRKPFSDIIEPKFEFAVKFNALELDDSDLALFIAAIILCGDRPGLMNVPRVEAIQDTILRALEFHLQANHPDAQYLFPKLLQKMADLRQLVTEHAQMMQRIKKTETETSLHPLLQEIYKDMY
Vitamin D3 receptor (Homo sapiens), sequence (P11473 whole entry, looked up): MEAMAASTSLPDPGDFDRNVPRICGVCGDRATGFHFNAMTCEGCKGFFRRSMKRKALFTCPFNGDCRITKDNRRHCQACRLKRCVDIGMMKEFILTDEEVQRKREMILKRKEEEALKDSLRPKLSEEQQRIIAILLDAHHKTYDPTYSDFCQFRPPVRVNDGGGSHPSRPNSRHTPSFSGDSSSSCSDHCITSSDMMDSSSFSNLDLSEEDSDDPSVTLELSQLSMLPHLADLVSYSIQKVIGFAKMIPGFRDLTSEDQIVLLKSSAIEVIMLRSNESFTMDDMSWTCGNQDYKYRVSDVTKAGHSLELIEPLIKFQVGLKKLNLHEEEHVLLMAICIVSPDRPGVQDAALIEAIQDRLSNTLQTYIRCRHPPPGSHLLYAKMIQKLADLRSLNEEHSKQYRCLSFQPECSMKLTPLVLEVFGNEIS
Bile acid receptor (Homo sapiens), sequence (Q96RI1 whole entry, looked up): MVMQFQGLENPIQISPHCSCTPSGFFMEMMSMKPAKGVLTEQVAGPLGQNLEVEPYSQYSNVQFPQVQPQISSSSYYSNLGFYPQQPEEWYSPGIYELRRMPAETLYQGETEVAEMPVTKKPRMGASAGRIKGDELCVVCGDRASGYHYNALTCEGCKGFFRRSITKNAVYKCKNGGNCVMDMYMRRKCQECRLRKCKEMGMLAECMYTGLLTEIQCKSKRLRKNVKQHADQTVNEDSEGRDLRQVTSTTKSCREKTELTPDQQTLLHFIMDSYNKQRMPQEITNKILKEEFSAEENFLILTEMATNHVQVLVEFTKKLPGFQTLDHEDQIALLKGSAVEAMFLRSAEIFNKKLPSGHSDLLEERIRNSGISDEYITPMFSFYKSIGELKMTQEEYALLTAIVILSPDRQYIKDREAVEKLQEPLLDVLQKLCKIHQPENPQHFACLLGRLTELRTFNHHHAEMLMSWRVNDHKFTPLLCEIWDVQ

CO[C@@]12[C@H](COC(N)=O)C3=C(C(=O)C(C)=C(N)C3=O)N1C[C@@H]1N[C@@H]12
inactive: [1] | [2] | [3] | [4] | [5] | [6] | [7] | [8] | [9] | [10]

CCCOC(=O)c1ccc(C(=O)OCCC)nc1
not listed: [9] | [16] | [17] | [18] | [19] | [20]
inactive: all other assays above

COCCOC
active: [9] 41.3 µM
not listed: [10] | [11] | [14] | [15] | [19] | [20]
inactive: all other assays above

Oc1cc(O)c(Cl)cc1Cl
not listed: [9] | [14] | [20]
inactive: all other assays above

O=C(OCCOCCO)c1ccccc1Nc1cccc(C(F)(F)F)c1
not listed: [2] | [3] | [9] | [16] | [20]
inactive: all other assays above

c1cc[c]([Bi]([c]2ccccc2)[c]2ccccc2)cc1
active: [9] 30.6 µM
not listed: [3] | [10] | [15] | [16] | [18] | [19] | [20]
inactive: all other assays above

CC(C)(C)CC(C)(C)c1ccc(OCCO)cc1
active: [13] 38.7 µM | [9] 19.2 µM
inactive: [3] | [18] | [5] | [6] | [7] | [8] | [15] | [10]

CCCCCCOC(=O)CCCCCCCC(=O)OCCCCCC
not listed: [2] | [3] | [9] | [11] | [14] | [16] | [20]
inactive: all other assays above

CCCCC/C(=C\c1ccccc1)CO
not listed: [10] | [12] | [13] | [14] | [15] | [19] | [20]
inactive: all other assays above

CC[C@H](NC(=O)c1cc(F)ccc1NS(=O)(=O)c1cccc2cccnc12)c1ccccc1
active: [9] 10.3 µM
not listed: [10] | [11] | [12] | [16] | [17] | [19] | [20]
inactive: all other assays above

CCOC(=O)N1CCC(n2c(=O)[nH]c3cc(Cl)ccc32)CC1
not listed: [3] | [9] | [11] | [16] | [17] | [19] | [20]
inactive: all other assays above

C=CC(C)(C)CC(=O)OC
not listed: [9] | [11] | [20]
inactive: all other assays above

CC[C@@H]([C@H](C)O)n1ncn(-c2ccc(N3CCN(c4ccc(OC[C@@H]5CO[C@@](Cn6cncn6)(c6ccc(F)cc6F)C5)cc4)CC3)cc2)c1=O
inactive: [17] | [18] | [13] | [5] | [6] | [7] | [8] | [10]
active: [1] 29.8 µM | [12] 23.7 µM | [2] 29.8 µM | [4] 29.8 µM | [9] 0.944 µM

Brc1cc(-c2ccc(Br)c(Br)c2Br)cc(Br)c1Br
not listed: [2] | [3] | [9] | [16] | [20]
inactive: all other assays above

COC(=O)c1cc(Cl)ccc1NS(=O)(=O)C(F)(F)F
not listed: [11] | [12] | [17] | [18] | [19] | [20]
inactive: all other assays above

CO[C@H]1C=CO[C@@]2(C)Oc3c(C)c(O)c4c(O)c(c5c(c4c3C2=O)=NC2(CCN(CC(C)C)CC2)N=5)NC(=O)/C(C)=C\C=C/[C@H](C)[C@H](O)[C@@H](C)[C@@H](O)[C@@H](C)[C@H](OC(C)=O)[C@@H]1C
inactive: [3] | [14] | [5] | [6] | [7] | [8] | [15] | [10]
active: [1] 24 µM | [9] 53.3 µM

CC(C)=CC=O
not listed: [3] | [9] | [16] | [20]
inactive: all other assays above

CC1=C(/C=C/C(C)=C\C=C\C(C)=C\C(=O)O)C(C)(C)CCC1
not listed: [3] | [9] | [11] | [14] | [16] | [19] | [20]
inactive: all other assays above

CC1C2CC(CC2C2CCCC(O)C2)C1(C)C (centres undefined)
inactive: [11] | [19] | [3] | [17] | [5] | [6] | [7] | [8] | [9]
active: [13] 49 µM

Cc1oc(C)c(C(=O)Nc2ccccc2)c1C
inactive: [1] | [11] | [2] | [17] | [18] | [5] | [6] | [7] | [8] | [15] | [10]

C=CC(C)=CCC=C(C)C
inactive: [1] | [12] | [17] | [18] | [13] | [5] | [6] | [7] | [8] | [15] | [10]

CC(C)(C)C(=O)O
not listed: [8]
inactive: all other assays above
